Values without a mark were called inactive. Activity calls are given as the source filed them.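 How the source made its calls: active means IC50 of 10 µM or lower; inactive means IC50 above 10 µM.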

The nature of this experiment: small molecules binding CAG repeat RNA – biochemical, fluorescence, dose response, MedChem round 1, SAR follow-up (AID 743497). Conditions: r(CAG) RNA 1x1 AA loop, TO-PRO-1 displacement fluorescence.
With `Cc1c(C(=O)Nc2ccc(S(=O)(=O)Nc3ncccn3)cc2)oc2ccc(F)cc12`, the IC50 (as a rule, the point on the concentration scale where inhibition reaches its midpoint) was greater than 29.9 µM.
Then `O=C(/C=C/c1cn(-c2ccccc2)nc1-c1ccccc1)NCCc1c[nH]c2ccccc12`, with greater than 29.9 µM.
For the compound `CCN(CC)C(=O)/C=C/c1cn(-c2ccccc2)nc1-c1ccccc1`, the IC50 is greater than 29.9 µM.
Regarding `CN1CCC(N(C)C(=O)/C=C/c2cn(-c3ccccc3)nc2-c2ccccc2)CC1`, the IC50 is greater than 29.9 µM.
Then `O=C(/C=C\c1cn(-c2ccccc2)nc1-c1ccc(F)cc1)Nc1ccc(C(=O)O)cc1`, with 2.15 µM (active); and `COc1ccc(-c2nn(-c3ccccc3)cc2/C=C/C(=O)Nc2cccc(NC(C)=O)c2)cc1OC`, with greater than 29.9 µM.
Regarding `N#C/C(=C/c1cn(Cc2ccccc2)nc1-c1cccnc1)C(=O)Nc1ccc(C(=O)O)cc1`, the IC50 was 16 µM.
Then `O=C(/C=C/c1cn(-c2ccccc2)nc1-c1ccccc1)NCCO`, with greater than 29.9 µM; and `NC(=O)c1cc(NC(=O)/C=C/c2cn(-c3ccccc3)nc2-c2ccc(F)cc2)c(F)cc1F`, with greater than 29.9 µM.
For the compound `CN(C)CCCNC(=O)/C=C/c1cn(-c2ccccc2)nc1-c1ccccc1`, the IC50 was greater than 29.9 µM.
Then `Cc1ccc(-c2nn(-c3ccccc3)cc2/C=C/C(=O)Nc2cccc(S(N)(=O)=O)c2)cc1`, with greater than 29.9 µM; and `CCN(c1ccccc1)S(=O)(=O)c1ccc(NC(=O)c2oc3ccc(F)cc3c2C)cc1`, with greater than 29.9 µM.
Then `Cc1c(C(=O)Nc2ccc(S(=O)(=O)N(C)Cc3ccccc3)cc2)oc2ccc(F)cc12`, with greater than 29.9 µM; and `CN(C)C(=O)C1CCN(C(=O)/C=C/c2cn(-c3ccccc3)nc2-c2ccccc2)CC1`, with greater than 29.9 µM; and `CS(=O)(=O)Nc1cc(NC(=O)/C=C/c2cn(-c3ccccc3)nc2-c2ccccc2)ccc1F`, with 6.38 µM (active).
For `COc1ccc(NC(=O)/C=C/c2cn(-c3ccccc3)nc2-c2ccc(OC)cc2)cc1` the value was greater than 29.9 µM; for `Cc1c(C(=O)Nc2ccc(S(=O)(=O)NCCCN3CCOCC3)cc2)oc2ccc(F)cc12`, greater than 29.9 µM; for `Cc1ccc(-c2nn(-c3ccccc3)cc2/C=C/C(=O)Nc2ccc(S(N)(=O)=O)cc2)cc1`, 29.1 µM.
Take `O=C(/C=C/c1cn(-c2ccccc2)nc1-c1ccccc1)Nc1cc(S(=O)(=O)N2CCCC2)ccc1Cl`: the IC50 is greater than 29.9 µM.
Then `O=C(/C=C/c1cn(-c2ccccc2)nc1-c1ccc2ccccc2c1)Nc1ccc(C(=O)O)cc1`, with 2.18 µM (active).
For `O=C(/C=C/c1cn(-c2ccccc2)nc1-c1ccccc1)NCc1ccccc1` the value was greater than 29.9 µM; for `COC(=O)c1ccc(NC(=O)/C=C/c2cn(CCC#N)nc2-c2ccc(F)cc2)cc1`, greater than 29.9 µM; for `COc1ccc(-c2nn(-c3ccccc3)cc2/C=C/C(=O)Nc2ccc(C(=O)O)cc2)cc1`, 1.94 µM (active).
Then `O=C(/C=C/c1cn(-c2ccccc2)nc1-c1ccccc1)N1CCN(CC(=O)N2CCCC2)CC1`, with greater than 29.9 µM; and `CCN1CCN(C(=O)/C=C/c2cn(-c3ccccc3)nc2-c2ccccc2)CC1`, with greater than 29.9 µM.
Regarding `CNC(=O)Cc1ccc(NC(=O)/C=C/c2cn(-c3ccccc3)nc2-c2ccc(F)cc2)cc1`, the IC50 is greater than 29.9 µM.
For `NS(=O)(=O)c1ccc(NC(=O)/C=C/c2cn(-c3ccccc3)nc2-c2cccc(Cl)c2)cc1` the value was greater than 29.9 µM.
Then `CCOC(=O)N1CCC(NC(=O)/C=C/c2cn(-c3ccccc3)nc2-c2ccccc2)CC1`, with greater than 29.9 µM; and `CN1C(=O)/C(=C/c2cn(-c3ccccc3)nc2-c2ccccc2)c2ccccc21`, with greater than 29.9 µM; and `CC(=O)NS(=O)(=O)c1ccc(NC(=O)/C=C/c2cn(-c3ccccc3)nc2-c2ccccc2)cc1`, with 1.62 µM (active).

Values taken from PubChem BioAssay AID743497 (The Scripps Research Institute Molecular Screening Center, 2014).
